This passage reports Potency, max response and activity change, positive = activation results from PubChem BioAssay (Tox21).

The nature of test [1]: qHTS assay to identify small molecule agonists of the hypoxia (HIF-1) signaling pathway - cell viability counter screen (AID 1224844; calls by dose curve; note: nearly all actives have a fitted effect of over 50% in size; note: potency is the fitted concentration of half-maximal effect). Summed up: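 CellTiter-Glo luminescence read-out, 30 min RT, taken in the same wells as the beta-lactamase HRE reporter assay; HRE-bla ME-180 cells, 0.5% dialyzed FBS, 17 hr compound treatment at 37C, 5% CO2.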
A general note: qHTS replaces the single test concentration by a dilution series.

Test [2] is described as follows: qHTS assay to identify small molecule agonists of H2AX (AID 1224845; active = well fitted activation curve with a large enough effect in the signal ratio in the repeat runs, not every such curve was filed as active; the % refers to the signal ratio; note: potency is the fitted concentration of half-maximal effect). Summed up:
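Wild-type CHO-K1 cells plated overnight, then exposed 3 hr at 37C to compounds at 15 concentrations (0.76% DMSO). Lysed, then HTRF anti-pH2AX(S139)-cryptate/anti-H2AX-d2 detection after 24 hr at room temperature; emissions 665 and 620 nm.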

Test [3] in a line: qHTS assay to identify small molecule agonists of H2AX - cell viability counter screen (AID 1224847; calls by dose curve; note: nearly all actives have a fitted effect of over 30% in size; note: potency is the fitted concentration of half-maximal effect). Summed up:
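After overnight plating of 1000 CHO-K1 cells per well, a 15-concentration compound series was applied for 3 hr at 37C. Luminescence from CellTiter-Glo, read following 30 min at room temperature, reflected cell viability.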

Test [4] in a line: qHTS RealTime-Glo MT Cell Viability Assay in HepG2 cells - 24 hour (AID 1224867). Note: nearly all actives have a fitted effect of over 50% in size. Note: potency is the fitted concentration of half-maximal effect. The procedure, abridged:
(§1)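 HepG2 cells (600/well) were dispensed with RealTime-Glo reagents, incubated 5 h at 37 °C, then treated with compounds in DMSO for up to 40 h. Nonlytic NanoLuc luminescence reflecting viable cells was read at each stated time point.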

A short description of test [5]: qHTS RealTime-Glo MT Cell Viability Assay in HEK293 cells - 32 hour (AID 1224868). Note: nearly all actives have a fitted effect of over 50% in size. Note: potency is the fitted concentration of half-maximal effect. Summed up: (§2)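 HEK293 cells seeded with NanoLuc/prosubstrate reagent, rested 5 h at 37 C, then dosed and kept at 37 C up to 40 h. Nonlytic real-time luminescence from viable cells read at 0, 8, 16, 24, 32 and 40 h.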
Test [6] in a line: A CellTox Green Cytotoxicity Assay to monitor cytotoxicity in HEK293 cells - 0 hour (AID 1224869). Note: nearly all actives have a fitted effect of over 50% in size. Note: potency is the fitted concentration of half-maximal effect. Summed up:
(§3)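 Read-out: fluorescence of a cell-impermeant cyanine dye staining DNA of dead cells, proportional to cytotoxicity. HEK293, 600 cells/well with reagent, compound (23 nL DMSO) added after 5 h; reads at 0, 8, 16, 24, 32, 40 h.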

Test [7] can be described thus: qHTS RealTime-Glo MT Cell Viability Assay in HepG2 cells - 40 hour (AID 1224870). Note: nearly all actives have a fitted effect of over 50% in size. Note: potency is the fitted concentration of half-maximal effect. Summed up: (§4)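 HepG2 cells mixed with RealTime-Glo MT reagents (NanoLuc plus cell-permeant prosubstrate) were seeded at 600 cells/well, incubated 5 h at 37 C/5% CO2, then pinned with compounds in DMSO; nonlytic luminescence tracked viability during 40 h treatment.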
The nature of test [8]: A CellTox Green Cytotoxicity Assay to monitor cytotoxicity in HEK293 cells - 40 hour (AID 1224871). Note: nearly all actives have a fitted effect of over 45% in size. Note: potency is the fitted concentration of half-maximal effect. Summed up: as §3
Test [9] is described as follows: qHTS RealTime-Glo MT Cell Viability Assay in HEK293 cells - 16 hour (AID 1224872). Note: nearly all actives have a fitted effect of over 50% in size. Note: potency is the fitted concentration of half-maximal effect. Summed up: as §2
Test [10] in a line: qHTS RealTime-Glo MT Cell Viability Assay in HepG2 cells - 8 hour (AID 1224873). Note: nearly all actives have a fitted effect of over 55% in size. Note: potency is the fitted concentration of half-maximal effect. The procedure, abridged: as §4
The nature of test [11]: qHTS RealTime-Glo MT Cell Viability Assay in HEK293 cells - 40 hour (AID 1224874). Note: nearly all actives have a fitted effect of over 50% in size. Note: potency is the fitted concentration of half-maximal effect. Particulars: RealTime-Glo luminescence; max response: stronger effect = lower value. The procedure, abridged: (§5)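 Luminescence readout at each listed time point; HEK293, 600 cells/well, RealTime-Glo MT reagent added with cells; compounds pinned (23 nL in DMSO) after 5 h at 37 C; continuous culture at 37 C.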

A short description of test [12]: A CellTox Green Cytotoxicity Assay to monitor cytotoxicity in HEK293 cells - 24 hour (AID 1224875). Note: nearly all actives have a fitted effect of over 45% in size. Note: potency is the fitted concentration of half-maximal effect. Summed up:
as §3

Test [13] in a line: A CellTox Green Cytotoxicity Assay to monitor cytotoxicity in HepG2 cells - 16 hour (AID 1224876). Note: nearly all actives have a fitted effect of over 45% in size. Note: potency is the fitted concentration of half-maximal effect. Summed up:
(§6)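 HepG2, 600 cells/well premixed w/ CellTox Green; 5 h settle, 37 C/5% CO2; pintool cpd add (DMSO); 37 C, 40 h; fluorescence read at 0, 8, 16, 24, 32, 40 h.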

The nature of test [14]: qHTS RealTime-Glo MT Cell Viability Assay in HepG2 cells - 32 hour (AID 1224877). Note: nearly all actives have a fitted effect of over 55% in size. Note: potency is the fitted concentration of half-maximal effect. Summed up:
as §1

A short description of test [15]: A CellTox Green Cytotoxicity Assay to monitor cytotoxicity in HepG2 cells - 24 hour (AID 1224878). Note: nearly all actives have a fitted effect of over 45% in size. Note: potency is the fitted concentration of half-maximal effect. The procedure, abridged: as §6
The nature of test [16]: A CellTox Green Cytotoxicity Assay to monitor cytotoxicity in HepG2 cells - 40 hour (AID 1224879). Note: nearly all actives have a fitted effect of over 40% in size. Note: potency is the fitted concentration of half-maximal effect. Summed up:
as §6

The nature of test [17]: qHTS RealTime-Glo MT Cell Viability Assay in HEK293 cells - 0 hour (AID 1224880). Note: nearly all actives have a fitted effect of over 45% in size. Note: potency is the fitted concentration of half-maximal effect. Summed up: as §5
Test [18] in a line: qHTS assay to identify small molecule antagonists of the estrogen related receptor (ERR) signaling pathway from Tox21 library (AID 1224848). Note: nearly all actives have a fitted effect of over 50% in size. The procedure, abridged:
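First, 2,000 ERR cells per well were plated and held 6 h at 37 C/5% CO2. Next, compounds in DMSO were pinned in and left 18 h at 37 C. Finally, ONE-Glo was added and luminescence read after 30 min at room temperature.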

The nature of test [19]: qHTS assay to identify small molecule agonists of the estrogen related receptor (ERR) signaling pathway from Tox21 library (AID 1224849; calls by dose curve; note: nearly all actives have a fitted effect of over 15% in size). Particulars: ERR reporter cell line, ONE-Glo luciferase, 18 h; at 92.4 µM (top of the series) unless noted. Summed up: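 Luminescence readout (ONE-Glo, 30 min RT) after 18 h compound exposure at 37 C of NTP-supplied ERR reporter cells; cells were plated 6 h before compound addition by pin tool.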

Unmarked numbers belong to inactive results. Records with an inconclusive call do not appear. Calls of active or inactive are those of the source. Unless noted, calls come from the whole dose curve; as a rule, active = well fitted curve in the direction sought with a large enough effect in the repeat runs; inconclusive = weak or mixed curves; inactive = no such curve, though single readings can be large; an effect the other way counts as inactive or inconclusive.
% is set by controls: 0 for no effect and ±100 for the full control effect.

On to `O=P(Cl)(Cl)Cl`, for which the Potency result in [1], in test [2], in [3], in test [4], in test [5] and in [6] was “inactive” in each case. The Potency entry in test [7], in [8], in test [9], in test [10], in [12] and in [13] was “inactive” in each case. The Potency result in test [14], in [15], in test [16] and in [17] was “inactive” in each case. The max response in test [11] was 0.904%.
As for `ClSC(Cl)(Cl)Cl`, the Potency result in [1], in test [2], in [3], in test [18], in test [4] and in test [5] was “inactive” in each case. Further, the Potency entry in test [6], in [7], in test [8], in test [9], in test [10] and in [12] was “inactive” in each case. Besides, the Potency entry in test [13], in test [14], in test [15], in test [16] and in [17] was “inactive” throughout. The activity change, positive = activation in [19] was 1.32%. Besides, in [11], the max response is 0.633%.
On to `Clc1ccc(C2(Cn3cncn3)OCCO2)c(Cl)c1`, for which the Potency entry in test [1], in test [2], in test [3], in test [18], in test [4] and in test [5] was “inactive” throughout. In addition, the Potency entry in test [6], in test [7], in test [8], in test [9], in test [10] and in [12] was “inactive” in each case. For the same molecule, the Potency entry in test [13], in test [14], in test [15], in test [16] and in test [17] was “inactive” in each case. Also, in test [19], the activity change, positive = activation is -6.38%.
For `CCCCN(CCCC)C(=S)[S-].CCCCN(CCCC)C(=S)[S-].[Ni+2]`, the Potency entry in [1], in [2], in test [3], in test [18], in test [4] and in test [5] was “inactive” each time. The Potency result in [6], in test [7], in test [8], in [9], in test [10] and in test [12] was “inactive” in each case. Also, the Potency result in test [13], in [14], in [15], in test [16] and in test [17] was “inactive” in each case. Moreover, in [19], the activity change, positive = activation is -0.422% [at 42.5 µM]. In addition, the max response in test [11] is -23%.
Take `O=[N+]([O-])C(Br)Br`: the Potency in [1] is 43.7 µM (active); in [5], 55 µM (active); in [9], 55 µM (active); in [11] it was 55 µM (active). Besides, the Potency result in test [2], in test [3], in [18], in test [4], in test [6] and in test [10] was “inactive” in each case. Moreover, the Potency entry in test [13], in test [14], in [15] and in test [17] was “inactive” each time. Further, the activity change, positive = activation in [19] was 5.44%.
In the case of `CCC[CH2][Sn]([CH2]CCC)([CH2]CCC)[CH2]CCC`, the Potency was 11 µM (active) in test [1]; 8 µM (active) in [2]; 14.2 µM (active) in test [3]; 6.16 µM (active) in [4]; 8.71 µM (active) in test [5]; 49 µM (active) in test [6]. Besides, the Potency was 4.9 µM (active) in test [7]; 12.3 µM (active) in [8]; 9.77 µM (active) in [9]; 11 µM (active) in test [10]; 7.76 µM (active) in [11]; 17.4 µM (active) in test [12]. The Potency in test [13] was 17.4 µM (active); in test [14], 4.9 µM (active); in test [15], 13.8 µM (active); in test [16] it was 11 µM (active). In addition, in test [19], the activity change, positive = activation is -63.4%.
As to `CCN1CCC2(CC1)COc1cc3c(cc12)N(C(=O)c1ccc(-c2ccc(-c4nnc(C)o4)cc2C)cc1)CC3`, the Potency was 20.2 µM (active) in test [1]; 104 µM (active) in test [3]; 11.3 µM (active) in [5]; 45.2 µM (active) in [7]; 40.3 µM (active) in test [8]; 18 µM (active) in [9]. Further, the Potency in test [11] is 11.3 µM (active); in test [12], 50.7 µM (active); in test [13] it was 50.7 µM (active); in test [14], 45.2 µM (active); in [16], 45.2 µM (active); in test [17], 25.4 µM (active). Moreover, the Potency entry in [2] and in test [6] was “inactive” throughout. The activity change, positive = activation in test [19] is -74.2%.
